Experimental data taken from ChEMBL document CHEMBL3988442, “University of Dundee, Small-Polar-MMV Screening Library” (2021).
In all, about 48,000 compounds went through this assay and about 13,000 (27%) showed an effect of 50% or more. This is one part of the list.

System: Wolbachia pipientis
Assay: Anti-Wolbachia Cell-Based Screen
Assay type: functional
Design: scale not given: in the data most compounds retested in dose-response had high values
Conditions: 5 µM

| Compound | Percent Effect [%] |
| --- | --- |
| CCCNC(=O)C(C)NC(=O)Nc1ccccc1SC(F)F (configuration not stated) | -20.86 |
| c1ncn(CC2CN(CC3CCCC3)CCO2)n1 (configuration not stated) | -0.8263 |
| Cc1c2nnn(CC(=O)N(C)C)c(=O)c2nn1C | 15.44 |
| CS(=O)(=O)N1CCC(c2nccn2Cc2ccccn2)CC1 | 3.46 |
| COCCOc1ccc(NC(=O)N(C)Cc2ccsc2)cn1 | -6.376 |
| Cn1ncc2c(=O)[nH]c(CN3CCCC3CCc3ccccc3)nc21 (configuration not stated) | 94.92 |
| O=C(CN1CCc2ccccc21)Nc1ccc(OC(F)F)cc1 | -23.08 |
| Cc1nc(N2CCC3(CCOC3)C2)c2cc[nH]c2n1 (configuration not stated) | 96.01 |
| Cc1cc(C(=O)N[C@H](C)c2onc(C)c2C(=O)O)c(C)o1.Cl | -8.572 |
| Cc1cc(C(=O)N2CCC(c3nccn3CCCN(C)C)CC2)no1 | 1.64 |
| COCC1Cn2nnc(-c3cnn(C)c3)c2CN1Cc1ccoc1.O=C(O)C(F)(F)F (configuration not stated) | 100.4 |
| C[C@]1(O)CN(Cc2ncccc2F)CC[C@@H]1Oc1cccc(F)c1 | 113.6 |
| NC(=O)C1Cn2ccnc2C2(CCN(C(=O)NC3CCCC3)CC2)O1.O=C(O)C(F)(F)F (configuration not stated) | 99.21 |
| CCN1C[C@H]2C3(CCN(S(=O)(=O)CC)CC3)CC[C@@]2(C(=O)N(C)C)C1.O=C(O)C(F)(F)F | -7.289 |
| CC(Cn1cccn1)NC(=O)Nc1ccc(F)cc1 (configuration not stated) | 5.847 |
| O=C(O)C(F)(F)F.c1ccc(Cn2cc3c(n2)C(COCC2CC2)OCC3)nc1 (configuration not stated) | -17.74 |
| Cc1cc(CN(C)Cc2ncc(C(C)(C)C)o2)no1 | 71.54 |
| CN1C(=O)CO[C@H](c2ccc(NC(=O)Nc3ccccc3)cc2)[C@H]1CO | -13.1 |
| Fc1ccc(OCc2nnc([C@H]3CCN(Cc4ccncc4)C3)o2)cc1 | 12.6 |
| N#Cc1cccc(CNC(=O)NC2CCN(CC(F)F)CC2)c1 | -0.5422 |
| CN1Cc2c(C(=O)NC3CCCCC3)ncn2-c2ccccc2S1(=O)=O.O=C(O)C(F)(F)F | 115.3 |
| COc1ccc(OC)c(C2CCN(C(=O)C3CCN(C(C)C)CC3)C2)c1 (configuration not stated) | -6.334 |
| CCc1nc(-c2cccc(C(=O)O)c2)no1 | 110.9 |
| COc1ccc(OC)c(C(O)CN2CCN(c3cccc(C)c3)CC2)c1 (configuration not stated) | 116.6 |

| Compound | Percent Effect [%] |
| --- | --- |
| Cc1cc(C(=O)N2CCC(NC(=O)c3cccnc3)CC2)c(C)o1 | -8.9 |
| COc1ccccc1C(C)CNC(=O)c1[nH]ncc1Br (configuration not stated) | 42.12 |
| Cn1cccc1C(=O)N1C[C@@H]2C[C@@H](c3nc(C4CC4)cs3)O[C@@H]2C1.O=C(O)C(F)(F)F | 215.5 |
| CN(C)c1cc(CNC(=O)Nc2ccc(F)cc2)ccn1 | 2.745 |
| CN(C)S(=O)(=O)NCC(O)c1cc2ccccc2s1 (configuration not stated) | -1.975 |
| CS(=O)(=O)N1CCC2(CC1)CN(CC1CC1)CC21CCNC1=O.O=C(O)C(F)(F)F (configuration not stated) | -40.94 |
| CCc1ncc(C(=O)N(CC)CCOC)cn1 | -25.3 |
| COCC1c2c(cnn2CC2CC2)CCN1Cc1ccc(OC)cc1 (configuration not stated) | -7.562 |
| O=C(O)c1coc(COc2cccc(F)c2)n1 | 4.925 |
| CCc1cc(C(=O)N2CCCC(c3cc(=O)nc4n3CCC4)C2)no1 (configuration not stated) | 113.8 |
| CN(C)c1ccc(NC(=O)NCc2cccs2)cn1 | -3.387 |
| COc1ncccc1NC(=O)N(CC(C)C)C1CC1 | 114.6 |
| Cc1nc(Nc2nccs2)cc(C2CCCN2C2CCOCC2)n1 (configuration not stated) | -3.7 |
| Cc1c(-c2ccccc2)ncn1CCCNc1cccnc1 | -10.09 |
| CC(C)n1[nH]c(=O)c2c1NC(=O)CC2c1cccc(OC(F)F)c1 (configuration not stated) | 18.26 |
| O=C(Nc1ccccc1Oc1cccc(F)c1)NC1CCS(=O)(=O)C1 (configuration not stated) | 9.337 |
| CCC(Nc1nc(C)nc2onc(C)c12)c1nc(C)c(C)s1 (configuration not stated) | 99.23 |
| CC(NC(=O)c1ccoc1)C(=O)N(C)Cc1ccsc1 (configuration not stated) | 8.82 |
| COC(=O)c1cccc(C(=O)N(C)Cc2cccc(O)c2)c1 | 112.7 |
| Cc1cccc(CN2CCC(c3nccn3CC(N)=O)CC2)n1 | -14.31 |
| COCCN(Cc1ccccc1)Cc1csc(-c2ncccn2)n1 | 9.824 |
| Cn1nc(COCC2CC2)c2c1CN(CC1CC1)CC2.O=C(O)C(F)(F)F.O=C(O)C(F)(F)F | 100.4 |
| Cn1cc(CNCCNC(=O)Cc2ccccc2)c(-c2cccnc2)n1 | 13.61 |
| CN(C)C(CNC(=O)c1cc2c([nH]c1=O)CCCC2=O)c1ccsc1 (configuration not stated) | 7.24 |

| Compound | Percent Effect [%] |
| --- | --- |
| COC(=O)c1ccc(CNC(=O)CN2C[C@@H](NC(C)=O)[C@H](C(C)C)C2)o1 | 2.567 |
| Cc1noc(C)c1CN1CCn2c(COC(C)C)nnc2C1 | -15.51 |
| Cn1cc(N2CC3(CCN(CC4CCOCC4)CC3)OCC2=O)cn1.O=C(O)C(F)(F)F | -12.75 |
| COc1cccc(CN2C[C@@H]3CC[C@@](O)(c4ccccn4)[C@@H]3C2)c1OC.O=C(O)CC(O)(CC(=O)O)C(=O)O | 115.9 |
| CCOc1cccc(C(=O)N2CCC3(CC2)[C@H](O)C[C@@H]3OC)c1 | 2.834 |
| COc1nccnc1-c1cc(NC2CCCC2)nc2[nH]ccc12 | -1.982 |
| O=C(NC1CCc2ccccc2C1)N1CCN(C(=O)C2CCC2)CC1 (configuration not stated) | -14.39 |
| Fc1ccccc1CN1CCCN(c2ccc3cc[nH]c3n2)CC1 | -2.258 |
| Cc1ccsc1C(=O)N1CCn2cnc(COCC3CC3)c2C1 | 0.0867 |
| CCC(=O)NC1CCCN(C(=O)c2ccc(OCC3CC3)nc2)C1 (configuration not stated) | -1.285 |
| Cc1oncc1C(=O)NCc1cc(=O)n2c(n1)CN(C)CCC2.O=C(O)C(F)(F)F | -6.613 |
| CCCS(=O)(=O)NCc1cccnc1Oc1ccc(C)c(F)c1F | -1.189 |
| CC(=O)c1ccc(NC(=O)NC(C)c2ccc3c(c2)CC(=O)N3)cc1 (configuration not stated) | 0.8032 |
| O=C(CCn1c(=O)oc2ccccc21)NCC(O)c1ccc(F)c(F)c1 (configuration not stated) | 132.5 |
| Cc1cnn(CCNCc2cc(C)no2)c1 | 0.9077 |
| O=C1NC(C(=O)NCc2cccnc2Oc2ccc(F)cc2F)CO1 (configuration not stated) | 106.1 |
| Cc1cc(O)cc(=O)n1CCCC(=O)Nc1n[nH]c2cccc(F)c12 | 106.9 |
| CCCc1cc(=O)[nH]c2nnc(SCC(=O)NCc3ccc(C)cc3)n12 | -24 |
| CN(C)c1ccc(NC(=O)NCc2cccnc2N(C)C)cn1 | 100.5 |
| CCC1CN(C(=O)c2ccccc2C#N)CCN1C(C)C (configuration not stated) | -3.955 |
| Cc1c(CNC(=O)C2CCCN2C(=O)C2CC2)oc2ccccc12 (configuration not stated) | -1.359 |
| Cc1nc(-c2nnc[nH]2)sc1C(=O)N(Cc1cccnc1)C1CC1 | 1.946 |
| O=C(c1ccc[nH]1)N(Cc1ccc(O)cc1)CC1CC1 | -7.123 |
| CC(C)CC(=O)N1CC[C@@H]2[C@H](CC1)N(S(C)(=O)=O)CCS2(=O)=O | 1.552 |
